{
  "source": "paper PMC9911399",
  "about": "“Two distinct binding modes provide the RNA-binding protein RbFox with extraordinary sequence specificity”",
  "binders": {"B1": {"name": "CCACGAC (DNA:RNA)", "RNA": "GGGAGACCGGAAUUCAGAUUGUCCCCACGACUUAAAUCCCGUCGUAGCCACCA", "DNA 1": "CAATCTGAATTCCGGTCTCCC", "DNA 2": "TGGTGGCTACGACGGGATT"}, "B2": {"name": "AUUAACG (DNA:RNA)", "RNA": "GGGAGACCGGAAUUCAGAUUGUCCAUUAACGUUAAAUCCCGUCGUAGCCACCA", "DNA 1": "CAATCTGAATTCCGGTCTCCC", "DNA 2": "TGGTGGCTACGACGGGATT"}, "B3": {"name": "ACCAUGA (DNA:RNA)", "RNA": "B2 RNA with U26C, U27C, A29U, C30G, G31A", "DNA 1": "CAATCTGAATTCCGGTCTCCC", "DNA 2": "TGGTGGCTACGACGGGATT"}, "B4": {"name": "AUGAUUG (DNA:RNA)", "RNA": "B2 RNA with U27G, A29U, C30U", "DNA 1": "CAATCTGAATTCCGGTCTCCC", "DNA 2": "TGGTGGCTACGACGGGATT"}, "B5": {"name": "AUGAAUG (DNA:RNA)", "RNA": "B2 RNA with U27G, C30U", "DNA 1": "CAATCTGAATTCCGGTCTCCC", "DNA 2": "TGGTGGCTACGACGGGATT"}, "B6": {"name": "AUCCAUG (DNA:RNA)", "RNA": "B2 RNA with U27C, A28C, C30U", "DNA 1": "CAATCTGAATTCCGGTCTCCC", "DNA 2": "TGGTGGCTACGACGGGATT"}, "B7": {"name": "AUGAAUC (DNA:RNA)", "RNA": "B2 RNA with U27G, C30U, G31C", "DNA 1": "CAATCTGAATTCCGGTCTCCC", "DNA 2": "TGGTGGCTACGACGGGATT"}, "B8": {"name": "AUGAUUC (DNA:RNA)", "RNA": "B2 RNA with U27G, A29U, C30U, G31C", "DNA 1": "CAATCTGAATTCCGGTCTCCC", "DNA 2": "TGGTGGCTACGACGGGATT"}, "B9": {"name": "UCUGGGU (DNA:RNA)", "RNA": "B1 RNA with C25U, A27U, C28G, A30G, C31U", "DNA 1": "CAATCTGAATTCCGGTCTCCC", "DNA 2": "TGGTGGCTACGACGGGATT"}, "B10": {"name": "GUGGUUC (DNA:RNA)", "RNA": "B2 RNA with A25G, U27G, A28G, A29U, C30U, G31C", "DNA 1": "CAATCTGAATTCCGGTCTCCC", "DNA 2": "TGGTGGCTACGACGGGATT"}, "B11": {"name": "AGCGCCG (DNA:RNA)", "RNA": "B2 RNA with U26G, U27C, A28G, A29C", "DNA 1": "CAATCTGAATTCCGGTCTCCC", "DNA 2": "TGGTGGCTACGACGGGATT"}, "B12": {"name": "ACACACC (DNA:RNA)", "RNA": "B1 RNA with C25A, G29A, A30C", "DNA 1": "CAATCTGAATTCCGGTCTCCC", "DNA 2": "TGGTGGCTACGACGGGATT"}, "B13": {"name": "UGUGUAA (DNA:RNA)", "RNA": "B2 RNA with A25U, U26G, A28G, A29U, C30A, G31A", "DNA 1": "CAATCTGAATTCCGGTCTCCC", "DNA 2": "TGGTGGCTACGACGGGATT"}, "B14": {"name": "CAACCGG (DNA:RNA)", "RNA": "B1 RNA with C26A, G29C, A30G, C31G", "DNA 1": "CAATCTGAATTCCGGTCTCCC", "DNA 2": "TGGTGGCTACGACGGGATT"}, "B15": {"name": "CUACAAU (DNA:RNA)", "RNA": "B1 RNA with C26U, G29A, C31U", "DNA 1": "CAATCTGAATTCCGGTCTCCC", "DNA 2": "TGGTGGCTACGACGGGATT"}, "B16": {"name": "CGGCAAU (DNA:RNA)", "RNA": "B1 RNA with C26G, A27G, G29A, C31U", "DNA 1": "CAATCTGAATTCCGGTCTCCC", "DNA 2": "TGGTGGCTACGACGGGATT"}, "B17": {"name": "UUGGUUU (DNA:RNA)", "RNA": "B2 RNA with A25U, U27G, A28G, A29U, C30U, G31U", "DNA 1": "CAATCTGAATTCCGGTCTCCC", "DNA 2": "TGGTGGCTACGACGGGATT"}, "B18": {"name": "CGUUGUA (DNA:RNA)", "RNA": "B1 RNA with C26G, A27U, C28U, A30U, C31A", "DNA 1": "CAATCTGAATTCCGGTCTCCC", "DNA 2": "TGGTGGCTACGACGGGATT"}, "B19": {"name": "GAAUGUA (DNA:RNA)", "RNA": "B1 RNA with C25G, C26A, C28U, A30U, C31A", "DNA 1": "CAATCTGAATTCCGGTCTCCC", "DNA 2": "TGGTGGCTACGACGGGATT"}, "B20": {"name": "GGAUGUA (DNA:RNA)", "RNA": "B1 RNA with C25G, C26G, C28U, A30U, C31A", "DNA 1": "CAATCTGAATTCCGGTCTCCC", "DNA 2": "TGGTGGCTACGACGGGATT"}, "B21": {"name": "CGAUGUA (DNA:RNA)", "RNA": "B1 RNA with C26G, C28U, A30U, C31A", "DNA 1": "CAATCTGAATTCCGGTCTCCC", "DNA 2": "TGGTGGCTACGACGGGATT"}, "B22": {"name": "CUAUGUA (DNA:RNA)", "RNA": "B1 RNA with C26U, C28U, A30U, C31A", "DNA 1": "CAATCTGAATTCCGGTCTCCC", "DNA 2": "TGGTGGCTACGACGGGATT"}, "B23": {"name": "GUCCGUA (DNA:RNA)", "RNA": "B1 RNA with C25G, C26U, A27C, A30U, C31A", "DNA 1": "CAATCTGAATTCCGGTCTCCC", "DNA 2": "TGGTGGCTACGACGGGATT"}, "B24": {"name": "GUAUGUA (DNA:RNA)", "RNA": "B1 RNA with C25G, C26U, C28U, A30U, C31A", "DNA 1": "CAATCTGAATTCCGGTCTCCC", "DNA 2": "TGGTGGCTACGACGGGATT"}, "B25": {"name": "GCAUAUA (DNA:RNA)", "RNA": "B1 RNA with C25G, C28U, G29A, A30U, C31A", "DNA 1": "CAATCTGAATTCCGGTCTCCC", "DNA 2": "TGGTGGCTACGACGGGATT"}, "B26": {"name": "ACAUGUA (DNA:RNA)", "RNA": "B1 RNA with C25A, C28U, A30U, C31A", "DNA 1": "CAATCTGAATTCCGGTCTCCC", "DNA 2": "TGGTGGCTACGACGGGATT"}, "B27": {"name": "GCAUGUA (DNA:RNA)", "RNA": "B1 RNA with C25G, C28U, A30U, C31A", "DNA 1": "CAATCTGAATTCCGGTCTCCC", "DNA 2": "TGGTGGCTACGACGGGATT"}, "B28": {"name": "GUUUGUA (DNA:RNA)", "RNA": "B2 RNA with A25G, A28U, A29G, C30U, G31A", "DNA 1": "CAATCTGAATTCCGGTCTCCC", "DNA 2": "TGGTGGCTACGACGGGATT"}, "B29": {"name": "GAUUGUA (DNA:RNA)", "RNA": "B2 RNA with A25G, U26A, A28U, A29G, C30U, G31A", "DNA 1": "CAATCTGAATTCCGGTCTCCC", "DNA 2": "TGGTGGCTACGACGGGATT"}, "B30": {"name": "AGACUAU (DNA:RNA)", "RNA": "B1 RNA with C25A, C26G, G29U, C31U", "DNA 1": "CAATCTGAATTCCGGTCTCCC", "DNA 2": "TGGTGGCTACGACGGGATT"}, "B31": {"name": "CGUCGCC (DNA:RNA)", "RNA": "B1 RNA with C26G, A27U, A30C", "DNA 1": "CAATCTGAATTCCGGTCTCCC", "DNA 2": "TGGTGGCTACGACGGGATT"}},
  "note": "Residue numbers refer to the chain shown, from its start. Over roughly 16,000 sequences, “ka relative to ugcaugu” has its median near 0.096; the highest 2% begin near 0.35. For the sample, the highest values were picked, then their nearest neighbours and some sequences at random.",
  "data": [
    {"molecular_target": "T1, RBFOX1 RRM RbFoxmut (Fox-RRM*) (Homo sapiens, UniProt Q9NWB1 109-208, R118D;E147R;N151S;E152T)", "T1 sequence": "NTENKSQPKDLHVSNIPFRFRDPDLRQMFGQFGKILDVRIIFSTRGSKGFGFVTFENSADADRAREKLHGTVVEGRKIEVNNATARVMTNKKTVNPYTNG", "test": "EMSA; HiTS-Eq, 1 nM pool, 10 min; buffer printed only for the single-RNA assays: 10 mM Tris pH 7.5, 150 mM NaCl, 3.4 mM EDTA, 0.001% NP-40, 30 C", "conditions": "tags: His6 N-terminal (pET28a); label: 5' 32P", "summary_of_the_method": "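Purified RbFox RRM (wild type or mutant) was equilibrated for 10 min in 50 µL with 1 nM of a 5′-radiolabelled pool of RNA with 7 randomized nucleotides, its flanks annealed to DNA oligonucleotides, across increasing protein concentrations. Free RNA was separated by 8% native PAGE, excised, reverse-transcribed, PCR-barcoded and sequenced on an Illumina HiSeq 2500. Relative association constants came from read-count changes of each variant against the control reaction, normalised to the cognate motif.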", "values": [
      {"binder": "B1", "binding signal": "0.0943 KA relative to UGCAUGU"},
      {"binder": "B2", "binding signal": "0.134 KA relative to UGCAUGU"},
      {"binder": "B3", "binding signal": "0.076 KA relative to UGCAUGU"},
      {"binder": "B4", "binding signal": "0.428 KA relative to UGCAUGU"},
      {"binder": "B5", "binding signal": "1.02 KA relative to UGCAUGU"},
      {"binder": "B6", "binding signal": "0.1 KA relative to UGCAUGU"},
      {"binder": "B7", "binding signal": "0.334 KA relative to UGCAUGU"},
      {"binder": "B8", "binding signal": "0.139 KA relative to UGCAUGU"},
      {"binder": "B9", "binding signal": "0.0963 KA relative to UGCAUGU"},
      {"binder": "B10", "binding signal": "0.283 KA relative to UGCAUGU"},
      {"binder": "B11", "binding signal": "0.116 KA relative to UGCAUGU"},
      {"binder": "B12", "binding signal": "0.0425 KA relative to UGCAUGU"},
      {"binder": "B13", "binding signal": "0.111 KA relative to UGCAUGU"},
      {"binder": "B14", "binding signal": "0.0516 KA relative to UGCAUGU"},
      {"binder": "B15", "binding signal": "0.0289 KA relative to UGCAUGU"},
      {"binder": "B16", "binding signal": "0.053 KA relative to UGCAUGU"},
      {"binder": "B17", "binding signal": "0.1 KA relative to UGCAUGU"},
      {"binder": "B18", "binding signal": "0.258 KA relative to UGCAUGU"},
      {"binder": "B19", "binding signal": "1.18 KA relative to UGCAUGU"},
      {"binder": "B20", "binding signal": "0.285 KA relative to UGCAUGU"},
      {"binder": "B21", "binding signal": "0.202 KA relative to UGCAUGU"},
      {"binder": "B22", "binding signal": "0.198 KA relative to UGCAUGU"},
      {"binder": "B23", "binding signal": "0.12 KA relative to UGCAUGU"},
      {"binder": "B24", "binding signal": "0.63 KA relative to UGCAUGU"},
      {"binder": "B25", "binding signal": "0.169 KA relative to UGCAUGU"},
      {"binder": "B26", "binding signal": "0.2 KA relative to UGCAUGU"},
      {"binder": "B27", "binding signal": "1.04 KA relative to UGCAUGU"},
      {"binder": "B28", "binding signal": "0.446 KA relative to UGCAUGU"},
      {"binder": "B29", "binding signal": "0.284 KA relative to UGCAUGU"},
      {"binder": "B30", "binding signal": "0.0902 KA relative to UGCAUGU"},
      {"binder": "B31", "binding signal": "0.0841 KA relative to UGCAUGU"}
    ]}
  ]
}
